Screen size: about 420,000 compounds; about 50,000 (12%) were called active. Entries that show only a call come without a potency. Not shown: some 26% with an inconclusive outcome. Calls follow the shape of the dose curve; as a rule, active = well fitted inhibition curve with a large enough effect; inconclusive = small, poorly fitted or top-dose-only effect; inactive = flat fitted curve, though single readings scatter. This excerpt belongs to a sample that is enriched for actives.
Test: qHTS for Inhibitors of human tyrosyl-DNA phosphodiesterase 1 (TDP1): qHTS in cells in presence of CPT; also: nearly all actives have a fitted effect of over 55% in size
Details: chicken DT40 Tdp1-/-;hTDP1 cells + 20 nM CPT, ATP luminescence, 48 h; series mostly up to 46.2 µM
Summary of the method: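 Chicken DT40 Tdp1-/- cells complemented with human TDP1, 400 cells/well, exposed to compounds plus 20 nM camptothecin for at least 48 h at 37 C; viability read as ATP content by CellTiter-Glo luminescence.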
In the case of `Oc1cc2c(cc1CN1CCN(c3ccccc3)CC1)OCO2`, the Potency is reported as “inactive”.
In the case of `CC1([N+](=O)[O-])COP(=O)(Nc2ccc(F)cc2)OC1` (stereo unspecified), the Potency is reported as “inactive”.
In the case of `CN(C(=O)CSc1nc2ccc(NC(=O)COc3ccccc3)cc2s1)c1ccccc1`, the Potency is reported as 25.9 µM (active).
For `Cc1cc2n(n1)C(c1cc(C(C)(C)C)c(O)cc1O)Nc1ccccc1-2` (stereo unspecified), the Potency was 14.6 µM (active).
In the case of `CC(=O)Cc1ccc(OC(C)C)cc1`, the Potency is reported as “inactive”.
In the case of `CC[N+]1(CCOC(=O)C(O)(c2ccccc2)c2ccccc2)CCCCC1`, the Potency is reported as “inactive”.
With `CCC(C)(O)C(=O)OC1C(=O)OC2CC3C(C)=CC(=O)C(O)C3(C)C3C4(O)OCC23C1C(C)C4O` (stereo unspecified) the Potency was 0.116 µM (active).
In the case of `CC[N+](CC)(CC)CCCCCCCCCC[N+](CC)(CC)CC`, the Potency is reported as “inactive”.
In the case of `COC(=O)C1=C(c2ccc(-c3ccccc3)c(F)c2)C[C@@H]2CC[C@H]1N2C(=O)NCc1ccc(F)cc1`, the Potency is reported as 16.4 µM (active).
In the case of `CN(C)C(=O)Oc1cc(=O)n2c3c(cccc13)CCC2`, the Potency is reported as “inactive”.
In the case of `O=C(CCN1CCCCC1)NCC(=O)Nc1ccc(Br)cc1C(=O)c1ccccc1`, the Potency is reported as 18.4 µM (active).
For `O=C1NC(=O)N(CCc2ccc(F)cc2)C(=O)/C1=C/C=C/c1ccccc1`, the Potency was 3.26 µM (active).
For `O=C(O)COc1ccccc1/C=C1\C(=O)NC(=O)N(CCC2=CCCCC2)C1=O`, the Potency was “inactive”.
For `OCC#CC[N+]1(CC#Cc2ccccc2)CCCC1`, the Potency was “inactive”.
For `COc1ccccc1OC(=O)c1ccc(C)c(S(=O)(=O)N2CCOCC2)c1`, the Potency was “inactive”.
With `O=c1c2ccccc2nc(CBr)n1-c1ccc(Cl)cc1` the Potency was “inactive”.
With `CCc1ccccc1NC(=O)c1sc2nc3c(cc2c1N)CN(Cc1ccccc1)CC3` the Potency was 7.31 µM (active).
For `CCC(=O)OC(Cc1ccccc1)(c1ccccc1)C(C)CN(C)C` (stereo unspecified), the Potency was “inactive”.
In the case of `CCOC(=O)C1(Cc2ccc(Cl)cc2)CCN(C(C)CCn2cccn2)CC1` (stereo unspecified), the Potency is reported as “inactive”.
For `COc1ccc(-c2nc(CS(=O)CC(=O)N3CCC4(CC3)OCCO4)c(C)o2)cc1` (stereo unspecified), the Potency was “inactive”.
In the case of `Cc1cc(N2C(=O)C3CCCN3C2c2ccc(Cl)c(Cl)c2)no1` (stereo unspecified), the Potency is reported as “inactive”.
In the case of `COC1C(O)C(C)OC(OC2CCC3(C=O)C(CCC4C3CCC3(C)C(C5=CC(=O)OC5)CCC43O)C2)C1O` (stereo unspecified), the Potency is reported as 0.206 µM (active).
In the case of `c1csc(CN2CCCC3(CCNCC3)C2)n1`, the Potency is reported as “inactive”.
For `CN1CCN(Cc2ccc(OC(F)(F)F)cc2)CC1`, the Potency was “inactive”.
In the case of `COc1cc2c(cc1OC)[C@@H]1C(=O)c3ccc(O)c(CC=C(C)C)c3OC1CO2` (stereo partly specified), the Potency is reported as “inactive”.
With `CN(C)C(=O)Oc1cc(OC(=O)N(C)C)cc(C(O)CNC(C)(C)C)c1` (stereo unspecified) the Potency was “inactive”.
With `CC(=O)C12CC(C)=C(C)CC1CC1C3CCC4=CC(=O)CCC4(C)C3CCC12C` (stereo unspecified) the Potency was 13 µM (active).
For `C[C@]12CCC3C(CC[C@H]4[C@H](O)[C@H](O)CC[C@]34C)C1CCC2=O` (stereo partly specified), the Potency was 16.4 µM (active).
With `CC1C(=O)OC2CCN3CC=C(COC(=O)C(C)(O)C1(C)O)C23` (stereo unspecified) the Potency was 5.8 µM (active).
For `C[C@]12CCC3C(CC[C@H]4C[C@@H](O)CC[C@]34C)C1CC[C@@H]2O` (stereo partly specified), the Potency was “inactive”.
With `CC(=O)OC1C2CCC3C1(CC(O)[C@@]1(O)[C@@H](CC(O)C1(C)C)[C@]3(C)O)C[C@@]2(C)O` (stereo partly specified) the Potency was “inactive”.
In the case of `Cc1nc2ccccn2c1P(=S)(N1CCCCC1)N1CCCCC1`, the Potency is reported as 20.6 µM (active).
In the case of `CC(=O)c1c(O)c(C)c(O)c(Cc2c(O)c3c(c(C(=O)/C=C/c4ccccc4)c2O)OC(C)(C)C=C3)c1O`, the Potency is reported as 29.9 µM (active).
For `C=C(C)C1(CCCC)C(=O)NC(=S)NC1=O`, the Potency was “inactive”.
For `CCOP(=O)(OCC)C(Cc1ccccc1)N=C(c1ccccc1)c1ccccc1` (stereo unspecified), the Potency was 16.4 µM (active).
For `CCCOC(=O)C1C2c3ccccc3C(c3ccccc32)C1C(=O)O` (stereo unspecified), the Potency was “inactive”.
In the case of `CCCCCn1c(=O)c(C(=O)NCc2ccccc2)c(O)c2ccccc21`, the Potency is reported as 4.61 µM (active).
With `CCOc1ccc(CN(CCCl)CCCl)cc1C(=O)OC` the Potency was 4.11 µM (active).
In the case of `c1csc(CN2CC3(CCNCC3)C2)n1`, the Potency is reported as “inactive”.
In the case of `O=C(Nc1ccc(Cl)cc1C(=O)c1ccccc1)c1cc(Cl)cc(Cl)c1`, the Potency is reported as “inactive”.
For `CN1CCC(OC(=O)c2cccc(F)c2)CC1`, the Potency was “inactive”.
With `Cc1ccc(N2C(=O)NC(=O)C(CCc3ccncc3)(Cc3cccc(Cl)c3Cl)C2=O)cc1` (stereo unspecified) the Potency was “inactive”.
In the case of `O=C(COc1ccc2ccccc2c1)N1CCN(Cc2ccncc2)CC1`, the Potency is reported as “inactive”.
With `Cc1ccc(-c2cc(C(=O)N3CCC4(CC3)OCCO4)no2)cc1` the Potency was “inactive”.
In the case of `CN1C2C=C(N(C(=O)c3ccc(Cl)cc3)c3ccccc3)CC1CC2` (stereo unspecified), the Potency is reported as “inactive”.
In the case of `OC[C@@H]1CN(Cc2ccncc2)C[C@H](n2cnc3c(N4CCN(c5ccccc5)CC4)ncnc32)O1`, the Potency is reported as 2.06 µM (active).
In the case of `O=c1c2ccccc2nc(/C=C/c2ccc(F)cc2)n1-c1ccccc1O`, the Potency is reported as 23.1 µM (active).
With `Cc1c(C(=O)O)cccc1-n1c(C)cc(/C=C2\C(=O)NC(=O)N(c3ccc4c(c3)OCO4)C2=O)c1C` the Potency was “inactive”.
With `CCOP(=O)(OCC)C(NC(=O)c1ccc(C)cc1)C(Cl)(Cl)Cl` (stereo unspecified) the Potency was “inactive”.
In the case of `Nc1ccc([N+](=O)[O-])cc1`, the Potency is reported as “inactive”.
With `CCOC(=O)C(O)(c1ccc(NC(=O)c2ccco2)c(OC)c1)C(F)(F)F` (stereo unspecified) the Potency was “inactive”.
For `O=c1[nH]c(=O)n(-c2ccc(F)cc2)c(O)c1C=NCCN1CCCCC1`, the Potency was “inactive”.
In the case of `CC(=CCOc1ccc2ccc(=O)oc2c1)C1=CC(=O)C(C)(C)O1`, the Potency is reported as 5.8 µM (active).
With `CNC(=O)N(C)c1nnc(C(C)(C)C)s1` the Potency was “inactive”.
In the case of `C[C@H]1CN([C@@H](C)CO)C(=O)CCCn2nncc2CO[C@H]1CN(C)C(=O)Oc1ccccc1`, the Potency is reported as “inactive”.
For `Fc1cccc(F)c1CN1CCN(Cc2c(F)cccc2F)CC1`, the Potency was “inactive”.
For `CCOP(=S)(OCC)C(O)CCCCCn1c(=O)c(F)cn(C2CCCO2)c1=O` (stereo unspecified), the Potency was “inactive”.
For `O=[N+]([O-])c1cnc2ccc3ccccc3c2c1`, the Potency was “inactive”.
In the case of `Cc1cc(=O)oc2c(C)c(OCC(=O)N3CCN(Cc4ccc5c(c4)OCO5)CC3)ccc12`, the Potency is reported as “inactive”.
In the case of `CCN1CC2C3CCC(C)(O3)C2C1` (stereo unspecified), the Potency is reported as “inactive”.
With `COC(=O)COc1cc(C)cc2oc(=O)c3c(c12)CCCC3` the Potency was “inactive”.
In the case of `CC=C(C)C(=O)OC1CCN2CC=C(COC(=O)C(O)(C(C)OC)C(C)(C)O)C12` (stereo unspecified), the Potency is reported as “inactive”.
In the case of `Cn1c(O)c(C=Nc2ccc3c(c2)CCC3)c(=O)n(C)c1=O`, the Potency is reported as “inactive”.
For `CN(C)P(=S)(Nc1ccccc1)C(Cl)(Cl)Cl` (stereo unspecified), the Potency was “inactive”.
In the case of `CC/C(=N\NC(=O)c1ccccc1O)c1c(O)n(Cc2ccccc2)c(=O)[nH]c1=O`, the Potency is reported as “inactive”.
In the case of `COC(=O)C1=C(c2ccc(OCc3ccccc3)cc2)C[C@@H]2CC[C@H]1N2C(=O)NCc1cccc(F)c1`, the Potency is reported as 25.9 µM (active).
For `Cn1cc(/C=C/c2nc3ccccc3c(=O)n2-c2ccccc2)c2ccccc21`, the Potency was 10.3 µM (active).
With `CCOC(=O)[C@]12Cc3cc(OC)ccc3[C@H]1N(C(C)C)C(=O)c1ccccc12` the Potency was 13 µM (active).
In the case of `CCN1C(=O)NC(=O)C2(CCCC2)C1=O`, the Potency is reported as “inactive”.
With `O=c1[nH]c(=O)n(Cc2ccccc2)c(O)c1/C=N/Nc1c(F)c(F)c(F)c(F)c1F` the Potency was “inactive”.
For `NC(=O)Nc1cccc(C(F)(F)F)c1`, the Potency was “inactive”.
In the case of `C=CCN1C(=O)NC(=O)/C(=C/c2ccc(OCC(=O)Nc3ccc(C)cc3)cc2)C1=O`, the Potency is reported as “inactive”.
For `COc1ccc(CNC(=O)c2cc3c(-c4ccccc4F)nn(C)c3s2)c(OC)c1`, the Potency was 4.11 µM (active).
In the case of `CC(C)=C[C@@H]1[C@@H](C(=O)OCc2coc(Cc3ccccc3)c2)C1(C)C`, the Potency is reported as “inactive”.
With `CC1CCCN1CCC(C(N)=O)(c1ccccc1)c1ccccc1` (stereo unspecified) the Potency was “inactive”.
In the case of `CCN1c2nc3c(C)cccn3c(=O)c2CC2(C(=O)N(C)C(=O)N(C)C2=O)C1C` (stereo unspecified), the Potency is reported as “inactive”.
For `CC(=C1C(=O)c2ccccc2C1=O)N1CCN(CCN=Cc2c(O)n(C)c(=O)n(C)c2=O)CC1`, the Potency was “inactive”.
With `CC(CC(C#N)(c1ccccc1)c1ccccc1)N1CCCCC1` (stereo unspecified) the Potency was “inactive”.
For `CNP1(NC)=Nc2nn(-c3ccccc3)c(N)c2C(c2ccccc2)=N1`, the Potency was “inactive”.
For `CN1CCN(Cc2ccccc2C(F)(F)F)CC1`, the Potency was “inactive”.
For `O=C1C2(Cl)C3(Cl)C4(Cl)C(Cl)(Cl)C5(Cl)C3(Cl)C1(Cl)C5(Cl)C24Cl` (stereo unspecified), the Potency was 18.4 µM (active).
For `COc1cc2[nH]c(C)c(CCN3CCN(c4ccccc4)CC3)c2cc1OC`, the Potency was 7.94 µM (active).
For `CCCC(C)n1[nH]c(=O)c2c1NC(=O)CSC2c1ccc(OC)c(OC)c1` (stereo unspecified), the Potency was “inactive”.
In the case of `CC(=O)Nc1cc(-c2cccc(CO)c2)cn2c(-c3cccc(C(F)(F)F)c3)cnc12`, the Potency is reported as 11.6 µM (active).
With `COC(=O)C1=C(c2cc3ccccc3o2)C[C@@H]2CC[C@H]1N2C(=O)NC1CCCCC1` the Potency was 18.4 µM (active).
In the case of `CNC(=O)O/N=C(\N)Cc1csc2ccc(Cl)cc12`, the Potency is reported as 16.4 µM (active).
For `CCOC(=O)C1CN(C)CCC1=O` (stereo unspecified), the Potency was “inactive”.
In the case of `O=C(/C=C/c1cccs1)c1cc(Cl)ccc1OC(=O)N1CCOCC1`, the Potency is reported as 16.4 µM (active).
In the case of `O=C(N/N=C/c1c(O)n(Cc2ccccc2)c(=O)[nH]c1=O)c1ccccc1`, the Potency is reported as “inactive”.
With `CC(C)Oc1cccc(C(=O)C2CCCN(C3CCOCC3)C2)c1` (stereo unspecified) the Potency was “inactive”.
For `COc1ccc(CCn2c(O)c(C=NCCCn3ccnc3)c(=O)[nH]c2=O)cc1OC`, the Potency was “inactive”.
In the case of `CC(C)n1c(=O)c(C=Nc2ccc(Br)cc2)c(O)n(Cc2ccco2)c1=O`, the Potency is reported as “inactive”.
With `CC(CCC(=O)O)C1CCC2C3C(O)C[C@@H]4CC(O)CC[C@@]4(C)C3CC[C@@]12C` (stereo partly specified) the Potency was “inactive”.
With `C=Cn1ccnc1P(=S)(c1cc(N(CC)CC)ns1)c1nccn1C=C` the Potency was “inactive”.
With `O=C1NC(=O)C(CCc2ccccn2)(Cc2cccc(Cl)c2Cl)C(=O)N1c1ccc(Br)cc1` (stereo unspecified) the Potency was “inactive”.
In the case of `O=C1NC(=O)C(C/C=C/c2ccccc2)C(=O)N1`, the Potency is reported as “inactive”.

Source: PubChem BioAssay AID686979 (National Center for Advancing Translational Sciences (NCATS), 2013)
Potency is read from the fitted curve at half-maximal effect.
